Bioassay records: PubChem BioAssay, National Center for Advancing Translational Sciences (NCATS)
NS1 inh: inhibitors of influenza NS1 protein function | Potency, µM (titrated, usually from 46.1 µM), inactives show at the highest dose activity, positive = more growth | 0.4% of 270,000 active | AID 2326; calls by dose curve; note: actives are rising curves; nearly all actives have a fitted effect of over 50% in size
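OD600 was taken as the measure of yeast growth restored by compound in an NS1-expressing S. cerevisiae strain. Cells had been washed out of glucose medium and diluted 1:100 into galactose -URA medium, pH 6.0.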
SARS PLpro yeast: blocks SARS-CoV papain-like protease in a yeast assay. S. cerevisiae expressing SARS-CoV PLpro, growth rescue. Potency, µM (titrated, usually from 32.9 µM), for the others: top-dose activity, positive = growth rescue, usual class: activators. 0.19% of 330,000 active. AID 485353; calls by dose curve; note: 0% is about no effect; nearly all actives have a fitted effect of over 55% in size
Pf growth 48h: inhibits P. falciparum growth in the first generation, 48 h; 5.9% of 310,000 active; Potency, µM (highest dose often 28.7 µM), for inactives: at the top dose activity change, negative = inhibition, actives largely listed as inhibitors; AID 504832; P. falciparum luciferase growth in erythrocytes, 48 h; note: % is set by controls: 0 for no effect and ±100 for the full control effect
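Read-out is firefly luciferase luminescence from an integrated reporter in P. falciparum, so falling signal marks reduced parasite growth. Infected erythrocytes were at 2% hematocrit and 0.1% parasitemia (final) in Albumax-supplemented RPMI 1640.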
RE007 growth inh: less growth of the S. pombe RE007 Vpr strain | S. pombe RE007 Vpr strain, BacTiter-Glo ATP luminescence, 24 h | Potency, µM (series often up to 92.2 µM), for the others: at the top dose activity change, negative = less growth, usual class: inhibitors | 0.21% of 360,000 active; active = well fitted falling curve with a large enough effect; inconclusive = small, poorly fitted or top-dose-only effect; inactive = no such curve, though single readings can be large or run the other way; note: % is set by controls: 0 for no effect and ±100 for the full control effect; nearly all actives have a fitted effect of over 50% in size
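Fission yeast RE007 carrying one integrated HIV-1 vpr copy, seeded at OD 0.01 in PMG+AL medium with 23 nL pinned compound. Grown 24 h at 30 degrees; viability read by BacTiter-Glo luminescence after 5 min.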
Pf growth 96h: P. falciparum growth inhibition at 96 hour, primary screen for plastid delayed-death inhibitors; P. falciparum luciferase reporter growth, 96 h; Potency, µM (doses to about 28.7 µM), for inactives: at the top dose activity change, negative = inhibition, most hits filed as inhibitors; 6.9% of 320,000 active; AID 504834; note: % is set by controls: 0 for no effect and ±100 for the full control effect
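Readout is luminescence from an integrated firefly luciferase in P. falciparum. Red cells, 2% hematocrit and 0.05% parasitemia final, were cultured with compound through two parasite generations (96 hours) at 37 C, 5% CO2.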
Numbers without * were called inactive; ? = inconclusive; . = no result shown; [ ] = dose if it differs, or a comment. Shown are actives, neighbours in structure and some others; about 9.5% of the full set was active somewhere. Unless noted, calls come from the whole dose curve; as a rule, active = well fitted inhibition curve with a large enough effect; inconclusive = small, poorly fitted or top-dose-only effect, or another doubt; inactive = no such curve, though single readings can be large or run the other way. Potency is the fitted concentration of half-maximal effect.

SMILES | NS1 inh | SARS PLpro yeast | Pf growth 48h | RE007 growth inh | Pf growth 96h
c1ccc2c(c1)N1CCCN=C1N2CCN1CCCCC1 | 7% | 0% | ? | -8% | 11%
COc1ccc(N(C(=O)CCl)C(C(=O)NCCc2ccccc2)c2cccs2)cc1Cl (configuration not stated) | -18% | -54% | 9.3µM* | -24% | 4.7µM*
Cc1noc(C)c1CSc1nc2sc3c(c2c(=O)n1C)CCCC3 | 7% | 2% | . | 11% | 1.7µM*
COc1ccc(NCN2C(=O)C3C4C=CC(C4)C3C2=O)cc1 (configuration not stated) | 1% | -1% | 1% | -6% | 10µM*
C=CCc1cc(OC)ccc1OCCCCn1cncn1 | -29% | ? | 13% | -4% | ?
COc1ccc(C2/C=C\CN(C(=O)C3CC3)[C@H](Cc3ccccc3)C(=O)N2Cc2ccc(F)cc2)cc1 (some centres not stated) | -4% | -11% | 10µM* | -5% | ?
CC(C)Oc1ccccc1NC(=O)CSc1nc2ccccc2c(=O)n1C | -17% | 1% | -27% | -6% | 6%
CCOc1ccc(NC(=O)CCC(=O)NNC(=O)c2ccc(Br)o2)cc1 | -12% | -2% | 21% | 11% | -25%
COc1cccc(-n2c(SCC(=O)NC3CC3)nc3ccccc3c2=O)c1 | . | . | . | 9% | .
Cc1ccc(-c2cc(C(=O)N(C)Cc3cnn(C)c3C)c3cc(Br)ccc3n2)cc1 | -9% | -25% | 9.3µM* | 0% | ?
CCN(C(=O)CN1C(=O)S/C(=C\c2cccc(OC)c2)C1=O)C1CCS(=O)(=O)C1 (configuration not stated) | 0% | -1% | ? | 7% | 8.3µM*
CCc1nc2ccc(C(=O)NCc3ccc(OC)cc3)cn2c1N(CC)CCOC | . | . | . | 0%[18.4 µM] | .
CC(=O)N1CCc2cc(Br)cc(S(=O)(=O)N3CCCCC3)c21 | 14% | -10% | 2.6µM* | 2% | ?
COc1ccc(C(NC(=O)CN2CCCCCC2)c2ccc(OC)cc2)cc1 | 14% | -1% | ? | -5% | ?
CC[C@H](C)Cc1cn([C@@H](CCCCNC(=O)OC(C)(C)C)C(=O)NCCCCCCCCCCC(=O)N2CCN(C(=O)OC(C)(C)C)CC2)nn1 | . | 1% | 2.1µM* | 4% | 1µM*
Cc1ccc(-c2nnc(Nc3ccc(C(N)=O)cc3)c3ccccc23)cc1S(=O)(=O)NCC1CCCO1 (configuration not stated) | -3% | 8% | 8.3µM* | -8% | ?
Cc1cc(C)c(S(=O)(=O)N(CC(=O)O)CC(=O)O)c(C)c1 | 3% | 1% | 18% | -6%[3.69 µM] | .
Cn1c(CC(=O)Nc2ccccc2)c(Sc2ccccc2)c2ccccc21 | 2% | 7% | ? | -8% | 8.3µM*
O=C(Nc1ccccc1C(F)(F)F)N1CCN(c2ccc3nnc(-c4ccc(F)cc4)n3n2)CC1 | 5% | 8% | 12µM* | -11% | ?
COc1ccc(S(=O)(=O)N2CCC(NC(=O)C3CCCCC3)CC2)cc1 | 5% | -2% | 16% | -7% | 19%
OC(COCc1ccccc1)Cn1cnc2ccccc21 (configuration not stated) | 0% | -6% | 10% | 5% | 18%
COc1ccc2c(c1)c1nnc(SCC(=O)N3CCCCC3C)nc1n2C (configuration not stated) | -14% | -1% | 0% | -11% | 8.3µM*
O=C(N/N=C/c1ccccc1)c1cccc2ccccc12 | . | . | . | 10% | .
Cc1cc(C)n(-c2ccc(C(=O)N3CCN(S(=O)(=O)c4ccc(Br)cc4Cl)CC3)cc2)n1 | . | . | . | 10% | .
CCOC(=O)CNC(=S)N(CCCN1CCN(C)CC1)Cc1cccs1 | 13% | 1% | 5% | 19% | 28%
SMILES | NS1 inh | SARS PLpro yeast | Pf growth 48h | RE007 growth inh | Pf growth 96h
COC(=O)c1ccsc1NC(=O)CN1CCN(c2ncccn2)CC1 | 0% | -8% | 12µM* | 4% | 0%
CCn1cc(C(=O)O)c(=O)c2cc(F)c(N3CCN(C(=S)Nc4ccccc4OC)CC3)cc21 | 1% | 0% | ? | 10% | -9%
CC(=O)Nc1cccc(NC(=O)CS(=O)(=O)c2cn(CC(=O)N(C(C)C)C(C)C)c3ccccc23)c1 | 16% | 1% | ? | -8% | 12µM*
O=C(Nc1ccccc1N1CCOCC1)C1Cc2ccccc2CN1C(=O)c1ccco1 (configuration not stated) | 6% | 2% | 10µM* | 15% | .
O=C(c1ccc(-n2cncn2)c([N+](=O)[O-])c1)N1CCN(S(=O)(=O)c2ccc(F)c(F)c2)CC1 | . | -6% | -6% | 8% | -17%
CN1CCN(c2ccccc2NC(=O)c2ccc(-c3ccc(Cl)cc3Cl)o2)CC1 | -20% | -9% | . | -13% | 4.1µM*
CC(=O)N/N=C/c1ccc([N+](=O)[O-])o1 | . | . | ? | . | 12µM*
Cn1nc(C(=O)Nc2cccc(S(=O)(=O)N3CCCC3)c2)c2ccccc2c1=O | . | -4% | 8.3µM* | 5% | 9.3µM*
Cc1ccc2[nH]c(C(=O)Nc3ccc(F)cc3)cc2c1 | -2% | 1% | -11% | 0% | 8.3µM*
COc1ccc(-c2c(C#N)c(SCC(=O)c3cc4ccccc4oc3=O)nc(C)c2C(=O)Nc2ccccc2)cc1 | 10% | -10% | ? | 23% | 12µM*
CCCCC(=O)NC(c1ccccc1Cl)c1c(O)ccc2ccccc12 (configuration not stated) | 11% | 16% | 10µM* | -1% | 62%
C[C@H]1CN=C(N(C)C)N1CCCCc1ccccc1 | . | 4% | ? | 4% | ?
O=C(Nc1cccc(S(=O)(=O)N2CCCCCC2)c1)C1CCC1 | . | 3% | ? | -2% | 13µM*
O=C(O)c1ccc(C(=O)O)c(C(=O)Nc2ccc3c(c2)Cc2ccccc2-3)c1 | -1% | . | . | . | .
FC(F)(F)c1cccc(Cn2nnnc2-c2ccc(Cl)cc2)c1 | -8% | -21% | ? | -21% | 8.3µM*
COc1ccc2ccccc2c1/C=N/Nc1ccc(Cl)c(C(=O)O)c1 | 13% | 9% | -11% | -25% | ?
CCOC(=O)C1(CC2CCCCO2)CCN(Cc2nccn2-c2ccc(OC)cc2)CC1 (configuration not stated) | 4% | 2% | 10µM* | -13% | -11%
CCC(C)NC(=O)CC(NS(=O)(=O)c1ccc(NC(C)=O)cc1)C(C)C (configuration not stated) | . | 3% | -24% | -4% | 18%
